# Screening data from PubChem.
# TRHR ag – activates the human TRH receptor | P34981 | activation, % at 2 µM | TRHR cells, calcium flux fluo-8, FDSS agonist mode | AID 493084 | hit rate 0.18% among 360,000; also: 0% is about no effect
# Target sequence (P34981 whole entry, looked up): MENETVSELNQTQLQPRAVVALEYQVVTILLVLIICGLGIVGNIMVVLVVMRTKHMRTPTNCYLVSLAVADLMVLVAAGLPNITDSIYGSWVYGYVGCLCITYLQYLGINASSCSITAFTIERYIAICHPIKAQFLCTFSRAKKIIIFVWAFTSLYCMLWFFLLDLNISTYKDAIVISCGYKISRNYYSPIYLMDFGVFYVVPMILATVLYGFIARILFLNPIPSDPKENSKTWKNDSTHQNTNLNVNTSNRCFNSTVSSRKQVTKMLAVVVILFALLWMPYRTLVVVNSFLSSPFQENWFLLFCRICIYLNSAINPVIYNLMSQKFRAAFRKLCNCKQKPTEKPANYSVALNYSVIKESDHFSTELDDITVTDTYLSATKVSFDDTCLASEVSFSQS
#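 TRHR-expressing cells loaded with fluo-8 calcium dye; 23 nL library compound pin-transferred, kinetic FDSS fluorescence (Ex 480/Em 530) recorded about 180 s for agonist-induced calcium release, before a 10 nM TRH EC20 addition for potentiator mode.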
# D1 ag – agonists of human D1 dopamine receptor; P21728; HEK293 T-REx D1 cells, calcium flux, agonist mode; activation, % at 2 µM; hit rate 1% among 360,000; AID 504660; also: 0% is about no effect
#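 Tetracycline-induced HEK293 TREx D1 cells, force-coupled to calcium signalling, were dye-loaded with a no-wash calcium kit. Compound was pin-added after a 10 s baseline. Fluorescence was read kinetically at 1 cycle/s for 180 s, with calcium rises flagged as agonism.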
# D1 potentiator – enhances dopamine response at the human D1 receptor. P21728. HEK293 TREx D1 cells, calcium flux, dopamine EC20 potentiation. potentiation, % at 10 µM. hit rate 0.036% among 360,000. AID 504651; in the data active = potentiation above about 30%; also: 0% is about no effect
# D1 antag – blocks dopamine activation of the human D1 receptor; P21728; HEK293 TREx D1 cells, calcium flux, dopamine EC80; active compounds read low; activity change, negative = inhibition, % at 10 µM; hit rate 3.2% among 360,000; AID 504652; in the data active = activity change below about -30%; also: % is scaled to controls: 0 for no effect and ±100 for the full control effect
#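 Tetracycline-induced HEK293 T-REx cells with force-coupled D1 receptor were loaded with a no-wash calcium dye. Compound was added after a 10 s baseline and read kinetically for 180 s; EC80 dopamine was then added and calcium flux followed another 180 s.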
# TRHR PAM – TRH receptor (human) allosteric enhancement. TRHR cells, fluo-8 calcium fluorescence, EC20 TRH enhancement. enhancement, % at 2 µM. hit rate 0.66% among 360,000. AID 493056; in the data active = enhancement above about 30%; also: 0% is about no effect
#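 Enhancer read-out: after compound pinning and an initial kinetic agonist-mode read, an EC20 of TRH (10 nM final) was injected and fluo-8 calcium signal (Ex 480/Em 530) followed at 1 s/cycle for 100 cycles in TRHR-expressing cells.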
# * = called active by the depositor; . = not tested or not shown. Most compounds without a hit are left out; they make up all but 4.6% or so of the library. Rule as the data show it, unless noted: active = activation above about 30%; inactive = the rest.
SMILES,TRHR ag,D1 ag,D1 potentiator,D1 antag,TRHR PAM
Cc1cccc(CS(=O)(=O)c2ncc(Cl)c(C(=O)Nc3c(C)cccc3C)n2)c1,1,2,-5,-32*,-17
COc1cccc(CN2CCC(C(=O)N3CCN(c4ccccc4F)CC3)CC2)c1OC,-1,6,-1,7,4
CCCOc1ccc(-c2nn(-c3ccccc3)cc2/C=C2\SC(N)=NC2=O)cc1C,1,1,-10,-74*,-1
Cc1nc2ccccc2n1S(=O)(=O)c1ccc(Br)cc1,-1,4,-11,-44*,-2
CCNC(=S)Nc1ccc(Cl)c(C(F)(F)F)c1,1,20,-6,-32*,-2
O=C(CN1CCN(Cc2ccc3c(c2)OCO3)CC1)N1CCc2[nH]c3ccc(F)cc3c2C1,0,34*,-1,-27,-1
CCc1ccc(CN2CCCC(C(=O)Nc3ccc(-c4cscn4)cc3)C2)o1 (stereo not given),-1,4,0,13,1
Cc1ccc(CC(CC(=O)O)C(=O)Nc2ccc(Cl)cc2)cc1 (stereo not given),0,7,-5,-2,-7
O=C1OC[C@H](Cc2ccc3c(c2)OCO3)/C1=C\c1ccc2c(c1)OCO2,0,20,0,-33*,9
COc1ccc(CCC(=O)Nc2cccc(S(=O)(=O)N3CCCCCC3)c2)cc1OC,0,10,-4,-31*,-7
COCc1cc(C)nc(OCC(=O)N/N=C/c2ccc(C)cc2)c1C#N,0,3,-2,-57*,0
COCCCNC(=O)C1CCC(=O)N1Cc1ccccc1Cl (stereo not given),0,1,0,2,-3
C=C(C)CC(NCc1ccco1)c1ccc(OC)cc1 (stereo not given),1,5,4,-36*,-3
Cc1cccc(NCc2cccc3ccccc23)n1,-1,1,-3,-91*,0
CCOc1ccc(CCNC(=O)CN2C(=O)NC3(CCCC3)C2=O)cc1OCC,1,2,-7,-39*,-5
Cc1nnc(SCc2ccc(Cl)cc2Cl)[nH]c1=O,1,3,5,16,-3
O=C(CNC(=O)Cn1ccc2ccccc2c1=O)NCCCN1CCN(c2cccc(Cl)c2)CC1,0,-1,-11,-37*,7
COc1ccc(-c2cn3c(n2)sc2cc(C(=O)NCCCN4CCCCC4)ccc23)cc1,-1,0,-4,-13,-1
CCOC(=O)N1CCN(C(=O)c2ccc(N3CCCC3=O)cc2)CC1,1,1,4,-7,0
CCOc1ccc(Br)cc1S(=O)(=O)Nc1ccc(C(=O)OCC(=O)Nc2ccc(C#N)cc2)cc1,12,5,-3,-1,6
Cc1occc1C(=O)NC1CCCc2ccccc21 (stereo not given),-1,5,0,-17,7
O=C1c2ccccc2C(=O)N1Cc1ccco1,0,0,-3,-10,-4
Cc1ccc(NS(=O)(=O)c2cc(C(=O)N3CCCC3)ccc2C)cc1C,-1,1,-4,2,-1
O=c1c(O)c(-c2cccs2)oc2ccccc12,107*,252*,7,28,4
COc1ccc(NC(=O)COC(=O)c2ccc(-n3cnnn3)cc2)cc1Cl,0,7,-4,-10,31*
SMILES,TRHR ag,D1 ag,D1 potentiator,D1 antag,TRHR PAM
O=[N+]([O-])c1ccc(O)c(-c2cc(C(F)(F)F)nc(-c3ccccc3)n2)c1,7,36*,-6,-48*,-6
Cn1c(=NC(=O)c2ccc(F)cc2)sc2cc(Br)ccc21,0,3,6,1,1
Cc1cccc(NC(=O)CSc2nnc(CN3CCOCC3)n2C)c1C,0,7,10,20,24
O=C(Cc1ccc(Br)cc1)Nc1ncc([N+](=O)[O-])s1,7,21,-2,-25,7
O=C(NCc1ccco1)c1ccccc1SCC(=O)N1CCCC1,0,1,-3,0,-2
N#CCC(N)=C(C#N)C#N,38*,80*,8,9,-8
Cc1ccc(C)c(Nc2nn3c(=O)c4ccc(C(=O)N(C)Cc5ccccc5)cc4nc3s2)c1,0,-1,-3,-26,-2
CC1C/C(=C/c2ccncc2)C(=O)/C(=C/c2ccncc2)C1 (stereo not given),2,6,-3,-32*,-2
COc1ccc(C)cc1NC(=O)CSc1nc(=O)[nH]c2c1CCCC2,0,31*,-2,.,4
O=C(Nc1ccccc1F)Oc1cccc(OC(=O)Nc2ccccc2F)c1,-1,1,0,-19,16
Cc1ccc(Cl)cc1NC(=O)CCS(=O)(=O)c1ccc2c(c1)n(C)c(=O)c(=O)n2C,-1,2,0,-35*,24
CCC(=O)Nc1ccc(C(=O)Nc2c[nH]c(=O)[nH]c2=O)cc1,1,2,-5,-8,0
CC(=O)NC(=S)Nc1ccccc1C(=O)NC1CCCCC1,1,0,-9,22,2
COc1ccc(NS(=O)(=O)c2ccc(-n3cccn3)cc2)cc1OC,1,15,-7,-33*,-3
CCCc1cc(=O)[nH]c(Nc2ccc(OCC)cc2)n1,0,9,4,-84*,-6
CCOC(=O)c1cc(NC(=O)c2ccc(Cl)cc2)c(=O)n2c1oc1ccccc12,0,1,-4,6,-3
C=CCc1ccc(OCCCNCc2ccccc2)c(OC)c1,0,6,-10,-13,3
CC1c2[nH]c3ccccc3c2CCN1C(=O)Nc1ccccc1 (stereo not given),1,13,-5,-36*,-4
COc1cccc(CNC(=O)COC(=O)/C(C#N)=C/c2ccc(N(C)C)cc2)c1,13,74*,.,-17,1
O=C(CSCc1ccccc1)N/N=C/c1cc2c(cc1Br)OCO2,-2,9,4,-12,-12
CC(C)CNC(=S)N1CCC(c2nc(-c3ccc(F)cc3)no2)CC1,0,19,-8,-34*,-6
N#C/C(=C1\C(=O)Nc2c(Cl)cc(Cl)cc21)c1nnc2n1CCCCC2,0,8,12,46,17
CC1CC(C)CN(c2oc(-c3ccco3)nc2C#N)C1 (stereo not given),0,1,4,-46*,1
Cc1ccc(NS(=O)(=O)c2ccc3c(c2)CC(C)N3C(=O)C2CCC2)cc1Cl (stereo not given),0,0,2,8,-1
CCOC(=O)/C=C1\CN(Cc2ccc(OC)cc2)S(=O)(=O)c2ccccc21,-1,9,-6,-27,-7
CCOC(=O)c1sc2ccccc2c1OC(=O)c1ccccc1,1,9,4,4,-1
CCCS(=O)(=O)N1CCCC(C(=O)NCCCN2CCN(c3ccccc3F)CC2)C1 (stereo not given),0,2,-6,-38*,9
